Cruzain inh noDet: qHTS Assay for Promiscuous and Specific Inhibitors of Cruzain (without detergent) | Cruzipain (Trypanosoma cruzi), P25779 | purified cruzain, Z-FR-AMC fluorescence, no detergent | Potency, µM, for inactives: max response, negative = inhibition, actives largely listed as inhibitors | 2.3% of 200,000 active;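 note: plate controls were enzyme without inhibitor for no effect and buffer without enzyme for full effect; nearly all actives have a fitted effect of over 40% in size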
Target sequence (P25779 123-467 limits assumed): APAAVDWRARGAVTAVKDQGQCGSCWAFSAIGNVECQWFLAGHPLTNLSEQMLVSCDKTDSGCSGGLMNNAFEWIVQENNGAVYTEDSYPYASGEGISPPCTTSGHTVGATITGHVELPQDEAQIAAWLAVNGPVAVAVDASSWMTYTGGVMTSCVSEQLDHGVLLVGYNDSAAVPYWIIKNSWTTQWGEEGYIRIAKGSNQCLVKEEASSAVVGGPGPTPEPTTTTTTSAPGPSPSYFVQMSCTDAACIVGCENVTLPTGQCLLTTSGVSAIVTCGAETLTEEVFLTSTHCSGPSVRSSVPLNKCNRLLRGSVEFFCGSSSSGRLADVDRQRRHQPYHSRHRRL
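Detergent-free condition (0.00005% Triton X-100) in acetate buffer pH 5.5 with DTT. 1.5 nM enzyme and compound were pre-mixed 15 min, then 2 uM Z-FR-AMC substrate added; reaction progress from fluorescence change between first and third reads (60 s).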
NS1 inh: qHTS Assay for Inhibitors of Influenza NS1 Protein Function; Potency, µM (highest dose often 46.1 µM), without a hit: top-dose activity, positive = more growth; 0.4% of 270,000 active; AID 2326, 2010; calls by dose curve; note: actives are rising curves; nearly all actives have a fitted effect of over 50% in size
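In this qHTS, NS1 from influenza A is expressed in budding yeast, where it slows growth. Cells are switched from glucose to 2% galactose medium (pH 6.0, -URA), treated with compound, and growth recovery is read at OD600.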
Cruzain inh Det: qHTS Assay for Promiscuous and Specific Inhibitors of Cruzain (with detergent). 0.43% of 200,000 active. Potency, µM, inactives show max response, negative = inhibition, actives largely listed as inhibitors. Cruzipain (Trypanosoma cruzi), P25779. purified cruzain, Z-FR-AMC fluorescence, 0.01% Triton;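 note: plate controls were neutral wells for no effect and buffer without enzyme for full effect; nearly all actives have a fitted effect of over 40% in size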
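Z-FR-AMC hydrolysis (2 uM substrate) by cruzain (1.5 nM) monitored kinetically at ex 360/em 450 nm after 15 min room-temperature compound exposure; 0.01% Triton X-100, pH 5.5, 5 mM DTT.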
* marks the source's active call; other numbers are inactive results; ? = inconclusive; nt = not tested or not shown. The entries come from a sample that favours hits as a whole. Unless noted, calls come from the whole dose curve; as a rule, active = well fitted curve in the direction sought with a large enough effect; inconclusive = small, poorly fitted or top-dose-only effect, or another doubt; inactive = no such curve, though single readings can be large; an effect the other way counts as inactive or inconclusive. Potency is the fitted concentration of half-maximal effect.

SMILES | Cruzain inh noDet | NS1 inh | Cruzain inh Det
COc1ccc(C2CC(=O)N3CN(C4CCCCC4)CSC3=C2C#N)cc1 (stereo not given) | 12% | nt | 20µM*
O=C(OCC1CCCO1)c1ccc2c(c1)N(Cc1ccccc1Cl)C(=O)c1ccccc1S2(=O)=O (stereo not given) | -29% | nt | 1%
CCOc1ccc(NC(=O)c2c(Nc3ccc(OC)cc3OC)sc(C(=O)c3ccc(Cl)cc3)c2N)cc1 | ? | nt | 0%
C[C@@H]1CC=C[C@H]2[C@H]1C(=O)N(Cc1ccccc1)[C@H]2c1ccc(-c2ccc(F)cc2)cc1F | nt | -13% | nt
Cc1nc(C)c(CCNC(=O)c2cccc(Cl)c2)s1 | -29% | -8% | ?
CCC1=C2CC[C@H]3C(=O)N(CC)C(=O)[C@H]3[C@H]2[C@@]2(C)C(=O)N(CC(=O)OC)C(=O)N2C1=O | 2% | nt | 1%
O=C(c1ccc2c(c1)N(Cc1ccc(F)cc1)C(=O)c1ccccc1S2(=O)=O)N1CCC(Cc2ccccc2)CC1 | -5% | nt | 1%
COc1ccc(OC(C)C(=O)NCc2nc(-c3cccc(C)c3)no2)cc1 (stereo not given) | 7% | nt | -8%
Cc1ccc(Cl)cc1N | -3% | nt | 5%
CCOc1ccc(CCNC(=O)c2cccc(-n3c(C)nc4cccnc43)c2C)cc1 | 1% | nt | -1%
O=C(Nc1ncc(Cc2cc(Cl)ccc2Cl)s1)c1ccc([N+](=O)[O-])cc1 | 13µM* | ? | 4%
C[C@@H](Cc1ccc(Cl)cc1Cl)NO | 19% | -33% | 0%
Cc1cc(/C=C2/C(=O)N(C)C(=S)N2C)c(C)n1C1CC1 | -21% | 23% | -9%
CCOC(=O)c1c(C)[nH]c(C2=NNC(=Nc3cccc(Cl)c3)SC2)c1C | 16µM* | -3% | 1%
Nc1ncnc2c1nc(-c1ccccc1)n2[C@H]1O[C@@H](CO)[C@@H](O)[C@H]1O | 3% | 0% | -1%
COc1ccc(-c2nn(-c3ccccc3)cc2/C=N/NC(N)=S)cc1OC | 0.63µM* | ? | 1.6µM*
C[C@H]1CC[C@@H]2N(C1)C[C@H]1[C@@H]3C[C@H]4[C@@H](C/C(=N\O)[C@H]5C[C@@H](O)CC[C@@]54C)[C@@H]3CC[C@H]1[C@]2(C)O | -9% | nt | 2%
COc1ccccc1NC(=O)c1ccc(CN(c2cc(Cl)ccc2C)S(=O)(=O)c2ccccc2)cc1 | 13µM* | 5% | 0%
COc1ccc(C2C(C#N)=C(N)Nc3nc4ccccc4n32)cc1 (stereo not given) | ? | 3% | 1%
O=C(Nc1ccc2c(c1)OCO2)c1ccc(N2CCCC2)c([N+](=O)[O-])c1 | 25µM* | 13% | -10%
CC1(C)CC(=O)c2cc(-c3nc(-c4ccc(F)cc4)cs3)c(=O)[nH]c2C1 | 1% | nt | -2%
FC(F)(F)c1cnc(Sc2nnc(-c3cccs3)n2CC2CCCO2)c(Cl)c1 (stereo not given) | -10% | 7% | 1%
CCOC(=O)c1c(C)c(-c2ccccc2)n(CC(=O)NCc2ccccc2)c1C | -15% | nt | 1%
CC(O)C#C[Si](C)(C)c1ccccc1 (stereo not given) | -7% | nt | 1%
CC(C)C(=O)Nc1nnn(C)n1 | -6% | 2% | 2%
SMILES | Cruzain inh noDet | NS1 inh | Cruzain inh Det
CN(CCOc1ccc(-c2ccn(S(=O)(=O)c3ccc(Cl)cc3)n2)cc1)c1ccccn1 | -29% | 25% | 2%
CC(C)Cn1c(-c2ccco2)csc1=Nc1cccnc1 | 13µM* | -12% | 16µM*
Cc1cc2oc(=O)c(CC(=O)O)c(C)c2c2occ(-c3ccc(F)cc3)c12 | ? | nt | -25%
CCOC(=O)c1cc(-c2ccccc2)sc1NC(=O)CC | 1% | -11% | -9%
COc1cccc(NC(=O)CN2C(=O)c3cccc4cccc2c34)c1 | 15% | nt | -6%
O=[N+]([O-])c1ccc(S(=O)(=O)N/N=C/c2ccc3c(c2)OCO3)cc1 | nt | -11% | nt
C/C(=N/NS(=O)(=O)c1ccc(C)cc1)P(=O)(O)O | 4% | -11% | 1%
COc1ccc(N2C(=O)CC(S/C(N)=N/N=C/c3ccnc4ccccc34)C2=O)cc1 (stereo not given) | 10µM* | 21% | 25µM*
COc1ccc(S(=O)(=O)c2c(Nc3ccc(C)cc3)sc(C(=O)c3ccc4c(c3)OCO4)c2N)cc1 | 3.2µM* | nt | -2%
Cc1ccc(N2CCN(C(=S)c3ccc(N(C)C)cc3)CC2)cc1 | 20µM* | -49% | -1%
COc1ccc(Nc2nnc(SCc3cc([N+](=O)[O-])cc4c3OCOC4)s2)cc1 | 20µM* | 4% | 0%
O=C1C(Cl)=C(Cl)C(=O)C(Cl)=C1Cl | -26% | nt | -18%
COc1ccc(NC(=O)Cn2ncc3c4ccccc4n(Cc4ccccc4)c3c2=O)cc1OC | 4% | nt | -3%
N#CNC(N)=Nc1ccc(Cl)cc1 | -7% | -12% | 0%
COc1ccc(NC(=S)N(CCc2c(C)[nH]c3ccc(C)cc23)Cc2ccco2)cc1 | ? | 15% | -5%
Cc1ccc(S(=O)(=O)c2cn(CC(=O)Nc3ccc(C)c(Cl)c3)c3ccc(C)cc3c2=O)cc1 | ? | nt | -3%
COc1cccc(NC(=O)C2CCCN(S(=O)(=O)c3cn(C(C)C)cn3)C2)c1 (stereo not given) | -8% | nt | -2%
C=CCn1c(C)cc(C(=O)COC(=O)CNC(=O)c2ccccc2)c1C | 20µM* | -5% | 25µM*
COc1ccccc1-c1ccc2ncnc(N(C)C)c2c1 | 0% | nt | -8%
COc1ccc(NC(=O)CSc2nnc(Cc3cccn3C)n2-c2ccc(F)cc2)cc1 | ? | -8% | -3%
O=C(N/N=C/C=C\c1ccco1)c1ccccn1 | nt | 3% | nt
COc1ccccc1NS(=O)(=O)c1cc(NC(=O)c2sccc2C)ccc1N1CCCC1 | nt | 20% | nt
O=C(Nc1cccc(-c2cn3ccccc3n2)c1)c1cc2ccccc2oc1=O | ? | 12% | 3.5µM*
Cc1ccc(C(=O)COC(=O)C2CC(=O)N(c3nc(-c4ccccc4)cs3)C2)cc1C (stereo not given) | 32µM* | 7% | 2%
Oc1c(/C=N/Nc2cccc3cccnc23)ccc2ccccc12 | 32µM* | 21% | 0%
SMILES | Cruzain inh noDet | NS1 inh | Cruzain inh Det
CCOc1ccc(/C=C2\NC(=S)NC2=O)cc1 | nt | -6% | nt
COc1cc(/C=C/C(=O)N2CCCCC2=O)cc(OC)c1OC | 7% | nt | -2%
CCC(C)c1ccc(OCC(=O)Nc2ccc3[nH]c(=O)[nH]c3c2)cc1 (stereo not given) | 25µM* | 18% | -2%
O=C(Nc1nc(-c2ccccc2)cs1)C1CCCN(S(=O)(=O)c2cccc([N+](=O)[O-])c2)C1 (stereo not given) | 7.9µM* | 25% | -4%
CC(NC(=O)c1cc(-c2ccc(O)cc2)on1)c1ccccc1 (stereo not given) | nt | -148% | nt
O=C(Nc1ccccc1Cl)c1ccc2ccccc2c1 | nt | -2% | nt
Cc1ccc(S(=O)(=O)c2nc(C)oc2NCc2ccccc2)cc1 | 20µM* | -4% | 20µM*
Cc1ccc(CCNC(=O)C2CCCN(S(=O)(=O)c3ccc4c(c3)oc(=O)n4C)C2)cc1 (stereo not given) | ? | nt | 0%
COc1ccc(NC2=CC(c3ccc(OC)c(OC)c3)N(c3ccc(OC)cc3)C2=O)cc1 (stereo not given) | ? | 8.9µM* | -3%
CCNc1ncc2nc(-c3cccs3)c(=O)n(Cc3cccs3)c2n1 | 2% | nt | 0%
COc1ccc(C2C(C(C)=O)=C(C)N=c3s/c(=C/c4ccc5c(c4)OCO5)c(=O)n32)cc1 (stereo not given) | 10µM* | -7% | -6%
COc1cc(-c2ccc(N=C=O)c(OC)c2)ccc1N=C=O | 32µM* | nt | -4%

Screens (PubChem BioAssay)
